# Source: publication PMC7862700, “An all-to-all approach to the identification of sequence-specific readers for epigenetic DNA modifications on cytosine”
# Columns and labels:
# Test in all cases: DAPPL (digital affinity profiling via proximity ligation, sequencing); 10 mM Tris-HCl pH 7.5, 50 mM NaCl, 1 mM DTT, 4% glycerol, room temperature, 30 min; GST-TFs on glutathione beads, 16-mer random dsDNA library, 0.1% formaldehyde crosslink after washing; high values mean tight binding
# FEV = molecular target: T1, FEV (Homo sapiens, UniProt Q99581 1-238); details: protein: recombinant; tags: N-terminal GST; dsDNA, one strand shown
# T1 sequence: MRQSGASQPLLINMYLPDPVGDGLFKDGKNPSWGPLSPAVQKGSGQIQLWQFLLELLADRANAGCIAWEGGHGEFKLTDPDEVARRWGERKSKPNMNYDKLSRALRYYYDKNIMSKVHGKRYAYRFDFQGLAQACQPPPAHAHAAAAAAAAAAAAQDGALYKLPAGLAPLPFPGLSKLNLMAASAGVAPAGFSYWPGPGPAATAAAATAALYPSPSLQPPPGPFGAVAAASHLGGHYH
# How it was run: (§1)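 After expression in yeast as GST fusions, human transcription factors were bound to glutathione beads, DNA-barcoded and mixed with a tag-only sample. The pools were incubated with 200 nmole of a 16-mer random double-stranded DNA library in Tris/NaCl/DTT/glycerol buffer (30 min, room temperature), washed and crosslinked with 0.1% formaldehyde. Proximity ligation with BsaI/T4 ligase ran for 1 h at 37 °C, before PCR amplification and sequencing on an Illumina NextSeq500. Binding signal is a hexamer's read frequency for a factor divided by its frequency for the tag-only sample.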
# ETV5 = ETV5 (Homo sapiens, UniProt P41161 1-510); details: protein: recombinant; tags: N-terminal GST; dsDNA, one strand shown
# How it was run: as §1
# HSF1 = HSF1 (Homo sapiens, UniProt Q00613 1-529); details: protein: recombinant; tags: N-terminal GST; chain copies: 3; dsDNA, one strand shown
# How it was run: as §1
# SPIC = molecular target: T2, SPIC (Homo sapiens, UniProt Q8N5J4 1-248); details: protein: recombinant; tags: N-terminal GST; dsDNA, one strand shown
# T2 sequence: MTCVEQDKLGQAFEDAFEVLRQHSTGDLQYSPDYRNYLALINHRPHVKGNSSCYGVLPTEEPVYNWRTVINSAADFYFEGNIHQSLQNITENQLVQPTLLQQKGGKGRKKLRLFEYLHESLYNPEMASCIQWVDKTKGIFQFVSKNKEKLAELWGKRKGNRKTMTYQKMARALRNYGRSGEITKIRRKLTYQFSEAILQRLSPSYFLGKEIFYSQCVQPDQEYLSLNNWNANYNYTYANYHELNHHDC
# How it was run: as §1
# ELF4 = ELF4 (Homo sapiens, UniProt Q99607 1-663); details: protein: recombinant; tags: N-terminal GST; dsDNA, one strand shown
# How it was run: as §1
# ELK4 = molecular target: T3, ELK4 (Homo sapiens, UniProt P28324-2 1-405); details: protein: recombinant; tags: N-terminal GST; dsDNA, one strand shown
# T3 sequence: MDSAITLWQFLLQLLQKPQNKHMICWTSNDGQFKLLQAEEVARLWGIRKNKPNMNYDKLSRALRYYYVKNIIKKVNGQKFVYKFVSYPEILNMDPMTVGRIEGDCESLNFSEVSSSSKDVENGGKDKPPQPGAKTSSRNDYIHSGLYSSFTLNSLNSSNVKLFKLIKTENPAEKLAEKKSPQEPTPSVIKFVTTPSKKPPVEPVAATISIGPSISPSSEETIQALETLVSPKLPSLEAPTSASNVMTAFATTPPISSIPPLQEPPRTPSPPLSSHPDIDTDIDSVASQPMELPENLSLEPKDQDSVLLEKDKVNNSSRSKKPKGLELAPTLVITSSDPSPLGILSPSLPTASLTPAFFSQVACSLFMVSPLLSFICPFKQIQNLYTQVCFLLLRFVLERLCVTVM
# How it was run: as §1
# ETV2 = molecular target: T4, ETV2 (Homo sapiens, UniProt O00321 1-342); details: protein: recombinant; tags: N-terminal GST; dsDNA, one strand shown
# T4 sequence: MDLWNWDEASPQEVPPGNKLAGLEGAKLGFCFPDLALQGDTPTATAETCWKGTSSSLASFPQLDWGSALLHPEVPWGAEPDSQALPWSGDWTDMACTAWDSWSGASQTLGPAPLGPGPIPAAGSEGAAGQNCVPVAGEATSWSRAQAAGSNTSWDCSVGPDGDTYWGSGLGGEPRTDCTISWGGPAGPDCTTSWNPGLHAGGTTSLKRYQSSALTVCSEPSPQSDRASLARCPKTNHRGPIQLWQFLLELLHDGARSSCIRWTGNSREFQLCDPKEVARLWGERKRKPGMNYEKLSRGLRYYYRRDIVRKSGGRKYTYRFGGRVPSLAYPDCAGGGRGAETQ
# How it was run: as §1
# ELF3 = molecular target: T5, ELF3 (Homo sapiens, UniProt P78545 1-371); details: protein: recombinant; tags: N-terminal GST; dsDNA, one strand shown
# T5 sequence: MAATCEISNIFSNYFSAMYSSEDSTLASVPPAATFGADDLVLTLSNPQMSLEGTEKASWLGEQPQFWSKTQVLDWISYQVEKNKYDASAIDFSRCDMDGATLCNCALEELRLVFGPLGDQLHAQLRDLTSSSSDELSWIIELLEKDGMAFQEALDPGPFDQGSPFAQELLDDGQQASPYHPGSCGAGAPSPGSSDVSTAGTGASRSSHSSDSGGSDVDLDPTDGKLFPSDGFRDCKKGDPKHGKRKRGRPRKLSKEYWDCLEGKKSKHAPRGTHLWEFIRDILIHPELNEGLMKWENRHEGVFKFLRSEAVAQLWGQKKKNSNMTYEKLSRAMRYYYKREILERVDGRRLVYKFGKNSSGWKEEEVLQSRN
# How it was run: as §1
# CRX = CRX (Homo sapiens, UniProt O43186 1-299); details: protein: recombinant; tags: N-terminal GST; dsDNA, one strand shown
# How it was run: as §1
# ETV1 = ETV1 (Homo sapiens, UniProt P50549 1-477); details: protein: recombinant; tags: N-terminal GST; dsDNA, one strand shown
# How it was run: as §1
# ERF = molecular target: T6, ERF (Homo sapiens, UniProt P50548 1-548); details: protein: recombinant; tags: N-terminal GST; dsDNA, one strand shown
# T6 sequence: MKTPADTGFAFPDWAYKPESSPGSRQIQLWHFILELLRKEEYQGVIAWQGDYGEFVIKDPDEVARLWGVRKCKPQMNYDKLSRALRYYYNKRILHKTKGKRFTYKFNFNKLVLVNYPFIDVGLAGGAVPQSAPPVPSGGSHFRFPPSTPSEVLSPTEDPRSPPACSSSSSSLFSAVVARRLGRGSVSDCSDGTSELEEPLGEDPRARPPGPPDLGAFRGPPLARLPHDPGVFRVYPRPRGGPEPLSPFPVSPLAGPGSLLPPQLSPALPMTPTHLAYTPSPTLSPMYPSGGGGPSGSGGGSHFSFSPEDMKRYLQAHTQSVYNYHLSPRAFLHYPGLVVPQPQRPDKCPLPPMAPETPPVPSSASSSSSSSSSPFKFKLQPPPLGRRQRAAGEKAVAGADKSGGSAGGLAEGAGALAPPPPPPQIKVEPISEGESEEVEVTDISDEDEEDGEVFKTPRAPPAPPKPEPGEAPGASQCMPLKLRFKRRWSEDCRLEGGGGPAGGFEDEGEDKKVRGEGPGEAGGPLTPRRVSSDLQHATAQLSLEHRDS
# How it was run: as §1
# ETV3L = molecular target: T7, ETV3L (Homo sapiens, UniProt Q6ZN32 1-361); details: protein: recombinant; tags: N-terminal GST; dsDNA, one strand shown
# T7 sequence: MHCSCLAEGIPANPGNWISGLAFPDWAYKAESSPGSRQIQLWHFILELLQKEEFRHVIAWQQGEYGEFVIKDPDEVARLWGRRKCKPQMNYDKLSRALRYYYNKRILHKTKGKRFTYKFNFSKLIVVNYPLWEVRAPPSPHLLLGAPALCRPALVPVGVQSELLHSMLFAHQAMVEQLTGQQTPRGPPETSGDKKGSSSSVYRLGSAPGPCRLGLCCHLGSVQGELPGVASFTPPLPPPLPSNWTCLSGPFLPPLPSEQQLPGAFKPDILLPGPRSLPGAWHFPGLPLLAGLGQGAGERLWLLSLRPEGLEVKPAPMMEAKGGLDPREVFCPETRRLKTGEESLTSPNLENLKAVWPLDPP
# How it was run: as §1
# ETS2 = molecular target: T8, ETS2 (Homo sapiens, UniProt P15036 1-469); details: protein: recombinant; tags: N-terminal GST; dsDNA, one strand shown
# T8 sequence: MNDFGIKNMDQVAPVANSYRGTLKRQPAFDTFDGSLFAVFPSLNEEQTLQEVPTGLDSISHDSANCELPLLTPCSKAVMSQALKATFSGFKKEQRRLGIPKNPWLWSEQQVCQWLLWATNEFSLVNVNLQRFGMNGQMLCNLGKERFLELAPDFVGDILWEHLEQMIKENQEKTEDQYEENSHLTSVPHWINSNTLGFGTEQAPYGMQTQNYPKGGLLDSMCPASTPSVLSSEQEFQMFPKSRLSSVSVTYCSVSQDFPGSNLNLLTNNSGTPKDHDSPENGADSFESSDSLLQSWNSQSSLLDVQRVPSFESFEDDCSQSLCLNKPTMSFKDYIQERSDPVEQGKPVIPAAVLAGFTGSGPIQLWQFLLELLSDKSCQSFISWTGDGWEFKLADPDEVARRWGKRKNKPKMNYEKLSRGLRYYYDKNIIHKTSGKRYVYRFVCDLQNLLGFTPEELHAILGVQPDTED
# How it was run: as §1
# SPDEF = molecular target: T9, SPDEF (Homo sapiens, UniProt O95238 1-335); details: protein: recombinant; tags: N-terminal GST; dsDNA, one strand shown
# T9 sequence: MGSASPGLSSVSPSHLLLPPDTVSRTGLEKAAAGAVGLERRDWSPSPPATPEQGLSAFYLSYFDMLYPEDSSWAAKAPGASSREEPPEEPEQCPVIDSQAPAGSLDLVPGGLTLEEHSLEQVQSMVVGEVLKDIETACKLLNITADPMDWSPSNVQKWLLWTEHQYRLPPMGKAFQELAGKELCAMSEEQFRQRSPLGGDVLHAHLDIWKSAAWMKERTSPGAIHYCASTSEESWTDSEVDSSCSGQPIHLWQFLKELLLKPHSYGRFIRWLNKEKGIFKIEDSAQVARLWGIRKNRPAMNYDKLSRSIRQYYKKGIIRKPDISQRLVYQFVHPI
# How it was run: as §1
# ETV7 = molecular target: T10, ETV7 (Homo sapiens, UniProt Q9Y603 1-341); details: protein: recombinant; tags: N-terminal GST; dsDNA, one strand shown
# T10 sequence: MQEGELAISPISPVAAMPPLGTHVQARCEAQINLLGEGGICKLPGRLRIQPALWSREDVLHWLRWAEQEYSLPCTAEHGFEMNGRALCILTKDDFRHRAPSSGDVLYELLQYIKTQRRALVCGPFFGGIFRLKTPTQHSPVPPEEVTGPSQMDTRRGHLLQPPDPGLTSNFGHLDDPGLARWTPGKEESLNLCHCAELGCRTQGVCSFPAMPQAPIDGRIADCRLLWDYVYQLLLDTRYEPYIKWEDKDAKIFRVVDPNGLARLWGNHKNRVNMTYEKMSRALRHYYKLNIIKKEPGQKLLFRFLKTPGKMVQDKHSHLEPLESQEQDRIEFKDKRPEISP
# How it was run: as §1
# ELF5 = molecular target: T11, ELF5 (Homo sapiens, UniProt Q9UKW6-2 1-255); details: protein: recombinant; tags: N-terminal GST; dsDNA, one strand shown
# T11 sequence: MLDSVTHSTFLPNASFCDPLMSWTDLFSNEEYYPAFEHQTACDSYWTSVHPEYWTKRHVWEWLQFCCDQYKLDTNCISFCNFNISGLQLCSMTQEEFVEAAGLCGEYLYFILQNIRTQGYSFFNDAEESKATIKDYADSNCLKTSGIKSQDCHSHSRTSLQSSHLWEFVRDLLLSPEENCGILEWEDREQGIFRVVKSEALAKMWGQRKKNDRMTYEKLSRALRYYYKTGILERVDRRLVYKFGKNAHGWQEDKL
# How it was run: as §1
# ETV3 = molecular target: T12, ETV3 (Homo sapiens, UniProt P41162-2 1-143); details: protein: recombinant; tags: N-terminal GST; dsDNA, one strand shown
# T12 sequence: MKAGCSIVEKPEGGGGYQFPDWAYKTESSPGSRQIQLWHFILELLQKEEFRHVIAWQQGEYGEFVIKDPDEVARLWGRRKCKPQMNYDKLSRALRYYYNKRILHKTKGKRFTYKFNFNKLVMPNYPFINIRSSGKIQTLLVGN
# How it was run: as §1
# ETV6 = ETV6 (Homo sapiens, UniProt P41212 1-452); details: protein: recombinant; tags: N-terminal GST; dsDNA, one strand shown
# How it was run: as §1
# Sequence of ELF4 (Q99607 whole entry): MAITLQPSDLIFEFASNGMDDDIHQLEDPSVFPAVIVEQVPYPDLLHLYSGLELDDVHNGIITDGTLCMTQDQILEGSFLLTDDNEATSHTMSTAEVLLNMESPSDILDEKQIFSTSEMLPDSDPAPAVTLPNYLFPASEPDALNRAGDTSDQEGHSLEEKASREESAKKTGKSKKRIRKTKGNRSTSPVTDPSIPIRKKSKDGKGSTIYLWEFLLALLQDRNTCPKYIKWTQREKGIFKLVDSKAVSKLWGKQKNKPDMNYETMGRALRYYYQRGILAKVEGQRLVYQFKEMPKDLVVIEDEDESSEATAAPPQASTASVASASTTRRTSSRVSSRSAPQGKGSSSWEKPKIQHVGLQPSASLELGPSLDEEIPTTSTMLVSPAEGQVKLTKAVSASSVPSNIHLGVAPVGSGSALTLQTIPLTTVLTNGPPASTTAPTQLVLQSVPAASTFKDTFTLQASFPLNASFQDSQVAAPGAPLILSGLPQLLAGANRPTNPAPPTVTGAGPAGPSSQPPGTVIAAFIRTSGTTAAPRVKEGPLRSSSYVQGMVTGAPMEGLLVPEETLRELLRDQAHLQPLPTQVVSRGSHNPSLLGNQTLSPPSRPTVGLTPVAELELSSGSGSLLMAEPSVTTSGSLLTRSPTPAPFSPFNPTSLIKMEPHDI
# Sequence of ETV6 (P41212 whole entry): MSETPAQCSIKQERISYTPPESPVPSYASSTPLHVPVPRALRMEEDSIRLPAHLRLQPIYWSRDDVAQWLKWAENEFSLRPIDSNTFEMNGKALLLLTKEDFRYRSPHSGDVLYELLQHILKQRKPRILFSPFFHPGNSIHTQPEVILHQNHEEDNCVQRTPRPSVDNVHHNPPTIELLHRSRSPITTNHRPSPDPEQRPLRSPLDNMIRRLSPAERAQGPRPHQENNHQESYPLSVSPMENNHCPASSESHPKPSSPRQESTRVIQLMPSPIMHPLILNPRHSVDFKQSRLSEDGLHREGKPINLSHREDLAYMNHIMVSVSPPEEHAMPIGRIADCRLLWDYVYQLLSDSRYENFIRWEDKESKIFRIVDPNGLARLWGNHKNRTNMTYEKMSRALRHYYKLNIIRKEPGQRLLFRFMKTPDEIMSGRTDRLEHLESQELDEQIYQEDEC
# Sequence of CRX (O43186 whole entry): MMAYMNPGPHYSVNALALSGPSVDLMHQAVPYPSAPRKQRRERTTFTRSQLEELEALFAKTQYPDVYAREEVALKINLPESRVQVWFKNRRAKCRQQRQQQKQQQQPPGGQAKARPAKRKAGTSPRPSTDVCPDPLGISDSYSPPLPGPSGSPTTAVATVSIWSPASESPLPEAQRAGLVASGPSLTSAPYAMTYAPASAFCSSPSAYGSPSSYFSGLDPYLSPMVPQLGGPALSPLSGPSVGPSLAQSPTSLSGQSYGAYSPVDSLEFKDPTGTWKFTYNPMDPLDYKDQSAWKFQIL
# Sequence of ETV5 (P41161 whole entry): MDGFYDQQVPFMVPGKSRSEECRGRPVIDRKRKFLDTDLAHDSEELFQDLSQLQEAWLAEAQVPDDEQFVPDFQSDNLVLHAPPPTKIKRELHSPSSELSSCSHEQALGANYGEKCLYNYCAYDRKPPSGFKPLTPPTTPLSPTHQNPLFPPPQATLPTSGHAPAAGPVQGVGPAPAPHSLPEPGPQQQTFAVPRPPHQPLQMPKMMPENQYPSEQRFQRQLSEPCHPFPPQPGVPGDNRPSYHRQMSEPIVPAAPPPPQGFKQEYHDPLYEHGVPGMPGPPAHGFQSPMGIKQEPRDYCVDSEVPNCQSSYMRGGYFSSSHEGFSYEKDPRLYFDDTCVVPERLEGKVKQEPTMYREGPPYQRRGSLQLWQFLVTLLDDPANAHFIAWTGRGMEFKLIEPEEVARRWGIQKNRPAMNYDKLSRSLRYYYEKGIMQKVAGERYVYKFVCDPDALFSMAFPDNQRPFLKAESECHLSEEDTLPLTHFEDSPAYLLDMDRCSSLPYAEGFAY
# Sequence of ETV1 (P50549 whole entry): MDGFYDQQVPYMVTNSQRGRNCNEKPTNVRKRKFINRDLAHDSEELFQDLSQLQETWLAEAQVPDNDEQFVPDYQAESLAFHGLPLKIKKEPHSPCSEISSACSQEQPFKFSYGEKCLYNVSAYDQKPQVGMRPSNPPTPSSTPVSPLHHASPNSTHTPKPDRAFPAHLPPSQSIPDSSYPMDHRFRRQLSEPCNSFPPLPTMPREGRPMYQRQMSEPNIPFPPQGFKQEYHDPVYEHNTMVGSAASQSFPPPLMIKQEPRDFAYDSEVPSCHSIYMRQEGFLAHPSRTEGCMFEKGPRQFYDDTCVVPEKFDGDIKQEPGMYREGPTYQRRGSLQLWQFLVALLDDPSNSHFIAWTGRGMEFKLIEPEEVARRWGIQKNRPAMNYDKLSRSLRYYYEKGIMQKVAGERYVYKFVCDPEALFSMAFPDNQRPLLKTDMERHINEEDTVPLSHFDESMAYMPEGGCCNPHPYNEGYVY
# Sequence of HSF1 (Q00613 whole entry): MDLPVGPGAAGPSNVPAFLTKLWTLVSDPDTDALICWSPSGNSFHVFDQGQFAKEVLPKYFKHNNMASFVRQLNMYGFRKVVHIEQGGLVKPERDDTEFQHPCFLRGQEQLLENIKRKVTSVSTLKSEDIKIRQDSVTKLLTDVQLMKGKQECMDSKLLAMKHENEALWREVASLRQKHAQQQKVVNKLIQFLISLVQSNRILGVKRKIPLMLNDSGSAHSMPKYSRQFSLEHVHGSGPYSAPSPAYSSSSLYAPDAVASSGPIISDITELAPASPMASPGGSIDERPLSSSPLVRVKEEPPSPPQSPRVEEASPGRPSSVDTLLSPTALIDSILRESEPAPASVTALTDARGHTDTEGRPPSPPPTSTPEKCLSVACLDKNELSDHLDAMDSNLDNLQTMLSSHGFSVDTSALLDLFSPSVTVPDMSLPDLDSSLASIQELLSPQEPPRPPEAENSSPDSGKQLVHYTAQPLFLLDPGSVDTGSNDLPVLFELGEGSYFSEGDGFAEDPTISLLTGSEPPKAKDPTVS
sequence,measurement,setting,value
CTCCAC,binding signal,FEV,"1.42 fold enrichment (6-mer frequency, TF over GST control)"
same,binding signal,ETV5,"1.42 fold enrichment (6-mer frequency, TF over GST control)"
same,binding signal,HSF1,"1.26 fold enrichment (6-mer frequency, TF over GST control)"
same,binding signal,SPIC,"1.17 fold enrichment (6-mer frequency, TF over GST control)"
same,binding signal,ELF4,"1.4 fold enrichment (6-mer frequency, TF over GST control)"
same,binding signal,ELK4,"1.46 fold enrichment (6-mer frequency, TF over GST control)"
same,binding signal,ETV2,"1.3 fold enrichment (6-mer frequency, TF over GST control)"
same,binding signal,ELF3,"1.27 fold enrichment (6-mer frequency, TF over GST control)"
same,binding signal,CRX,"1.17 fold enrichment (6-mer frequency, TF over GST control)"
same,binding signal,ETV1,"1.25 fold enrichment (6-mer frequency, TF over GST control)"
same,binding signal,ERF,"1.31 fold enrichment (6-mer frequency, TF over GST control)"
same,binding signal,ETV3L,"1.45 fold enrichment (6-mer frequency, TF over GST control)"
same,binding signal,ETS2,"1.43 fold enrichment (6-mer frequency, TF over GST control)"
same,binding signal,SPDEF,"1.27 fold enrichment (6-mer frequency, TF over GST control)"
same,binding signal,ETV7,"1.39 fold enrichment (6-mer frequency, TF over GST control)"
same,binding signal,ELF5,"1.35 fold enrichment (6-mer frequency, TF over GST control)"
same,binding signal,ETV3,"1.3 fold enrichment (6-mer frequency, TF over GST control)"
same,binding signal,ETV6,"1.26 fold enrichment (6-mer frequency, TF over GST control)"
